Laboratory results: PMC5540273 (PLoS ONE, 2017)

What was measured:
Conditions in all cases: concentration: 1 μM, replicates: in singlicate; n = 1
[1] = system: T1, DCAMKL2
T1 construct: gene DCLK2

[2] = system: T2, DCAMKL3
T2 construct: gene DCLK3

[3] = system: DDR1
[4] = system: DDR2
[5] = system: T3, DLK
T3 construct: gene MAP3K12

[6] = system: T4, DMPK2
T4 construct: gene CDC42BPG

[7] = system: DMPK
[8] = system: T5, DRAK1
T5 construct: gene STK17A

[9] = system: T6, DRAK2
T6 construct: gene STK17B

[10] = system: DYRK1A
[11] = system: DYRK1B
[12] = system: DYRK2
[13] = system: EGFR
[14] = system: EIF2AK1
[15] = system: EPHA1
[16] = system: EPHA2
[17] = system: EPHA3
[18] = system: EPHA4
[19] = system: EPHA5
[20] = system: EPHA6
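Further: KINOMEscan kinase panel screen.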

For `O=C(Nc1n[nH]c2cc(-c3ccoc3)ccc12)C1CC1` [SB-738481], the “%Inh” value [1] was 0%, the “%Inh” value [2] was 0% and the “%Inh” value [3] was 0%. The “%Inh” value [4] was 5%, the “%Inh” value [5] was 0% and the “%Inh” value [6] was 24%. The “%Inh” value [7] was 0%, the “%Inh” value [8] was 24% and the “%Inh” value [9] was 0%. The “%Inh” value [10] was 61%, the “%Inh” value [11] was 23% and the “%Inh” value [12] was 75%. For the same molecule, the “%Inh” value [13] was 6%, the “%Inh” value [14] was 0% and the “%Inh” value [15] was 13%. For the same molecule, the “%Inh” value [16] was 0%, the “%Inh” value [17] was 0% and the “%Inh” value [18] was 5%. For the same molecule, the “%Inh” value [19] was 2% and the “%Inh” value [20] was 9%.

With `Cn1cc(-c2ccc3c(c2)CCN3C(=O)Cc2cccc(Cl)c2)c2c(N)ncnc21` [GSK2606590] the “%Inh” value [1] was 19%, the “%Inh” value [2] was 0% and the “%Inh” value [3] was 99.5%. The “%Inh” value [4] was 57%, the “%Inh” value [5] was 51% and the “%Inh” value [6] was 53%. The “%Inh” value [7] was 0%, the “%Inh” value [8] was 0% and the “%Inh” value [9] was 0%. The “%Inh” value [10] was 11%, the “%Inh” value [11] was 0% and the “%Inh” value [12] was 5%. The “%Inh” value [13] was 2%, the “%Inh” value [14] was 89% and the “%Inh” value [15] was 11%. The “%Inh” value [16] was 10%, the “%Inh” value [17] was 0% and the “%Inh” value [18] was 0%. The “%Inh” value [19] was 0% and the “%Inh” value [20] was 17%.

For `O=C(Nc1cccc(Oc2ccc3nc(NC(=O)C4CC4)cn3n2)c1)c1ccccc1C(F)(F)F`, the “%Inh” value [1] was 0%, the “%Inh” value [2] was 0% and the “%Inh” value [3] was 98.9%. The “%Inh” value [4] was 88%, the “%Inh” value [5] was 7% and the “%Inh” value [6] was 17%. For the same molecule, the “%Inh” value [7] was 0%, the “%Inh” value [8] was 0% and the “%Inh” value [9] was 21%. The “%Inh” value [10] was 12%, the “%Inh” value [11] was 12% and the “%Inh” value [12] was 0%. The “%Inh” value [13] was 82%, the “%Inh” value [14] was 0% and the “%Inh” value [15] was 35%. For the same molecule, the “%Inh” value [16] was 29%, the “%Inh” value [17] was 3% and the “%Inh” value [18] was 28%. For the same molecule, the “%Inh” value [19] was 0% and the “%Inh” value [20] was 16%.

`Oc1cc(Nc2ccnc3cc(I)ccc23)ccc1F` [GW552771] was tested, and the “%Inh” value [1] was 0%, the “%Inh” value [2] was 0% and the “%Inh” value [3] was 14%. The “%Inh” value [4] was 19%, the “%Inh” value [5] was 32% and the “%Inh” value [6] was 0%. For the same molecule, the “%Inh” value [7] was 0%, the “%Inh” value [8] was 0% and the “%Inh” value [9] was 6%. The “%Inh” value [10] was 36%, the “%Inh” value [11] was 0% and the “%Inh” value [12] was 8%. The “%Inh” value [13] was 32%, the “%Inh” value [14] was 0% and the “%Inh” value [15] was 94.8%. The “%Inh” value [16] was 34%, the “%Inh” value [17] was 48% and the “%Inh” value [18] was 29%. For the same molecule, the “%Inh” value [19] was 0% and the “%Inh” value [20] was 29%.

With `CN(c1ccc(NC(=O)Nc2cc(C(F)(F)F)ccc2F)cc1)c1ccnc(Nc2ccc(S(N)(=O)=O)cc2)n1` [GW809893] the “%Inh” value [1] was 2%, the “%Inh” value [2] was 6% and the “%Inh” value [3] was 97.6%. The “%Inh” value [4] was 93.9%, the “%Inh” value [5] was 14% and the “%Inh” value [6] was 9%. The “%Inh” value [7] was 0%, the “%Inh” value [8] was 0% and the “%Inh” value [9] was 18%. For the same molecule, the “%Inh” value [10] was 17%, the “%Inh” value [11] was 10% and the “%Inh” value [12] was 14%. The “%Inh” value [13] was 4%, the “%Inh” value [14] was 10% and the “%Inh” value [15] was 97.4%. For the same molecule, the “%Inh” value [16] was 96.1%, the “%Inh” value [17] was 78% and the “%Inh” value [18] was 96.9%. The “%Inh” value [19] was 97.5% and the “%Inh” value [20] was 98.5%.

In the case of `O=C(NC1CCN(c2ccnc(Nc3ccc(F)cc3)n2)C1)c1cc2ccccc2s1` (stereo not drawn) [GSK1379716], the “%Inh” value [1] is reported as 9%, the “%Inh” value [2] is reported as 7% and the “%Inh” value [3] is reported as 0%. The “%Inh” value [4] was 32%, the “%Inh” value [5] was 32% and the “%Inh” value [6] was 0%. The “%Inh” value [7] was 0%, the “%Inh” value [8] was 7% and the “%Inh” value [9] was 0%. The “%Inh” value [10] was 7%, the “%Inh” value [11] was 14% and the “%Inh” value [12] was 0%. The “%Inh” value [13] was 22%, the “%Inh” value [14] was 0% and the “%Inh” value [15] was 9%. The “%Inh” value [16] was 17%, the “%Inh” value [17] was 0% and the “%Inh” value [18] was 16%. For the same molecule, the “%Inh” value [19] was 2% and the “%Inh” value [20] was 10%.

In the case of `c1ccc(Oc2ccc(Nc3ccnc4cc(-c5ccc(CNCCN6CCOCC6)o5)ccc34)cc2)nc1` [GW567145], the “%Inh” value [1] is reported as 0%, the “%Inh” value [2] is reported as 0% and the “%Inh” value [3] is reported as 0%. The “%Inh” value [4] was 50%, the “%Inh” value [5] was 49% and the “%Inh” value [6] was 0%. For the same molecule, the “%Inh” value [7] was 0%, the “%Inh” value [8] was 2% and the “%Inh” value [9] was 54%. For the same molecule, the “%Inh” value [10] was 0%, the “%Inh” value [11] was 0% and the “%Inh” value [12] was 15%. The “%Inh” value [13] was 39%, the “%Inh” value [14] was 0% and the “%Inh” value [15] was 72%. For the same molecule, the “%Inh” value [16] was 12%, the “%Inh” value [17] was 17% and the “%Inh” value [18] was 0%. The “%Inh” value [19] was 0% and the “%Inh” value [20] was 0%.

With `Clc1ccc(-c2nn3ncccc3c2-c2ccnc(Nc3ccc4c(c3)OCCO4)n2)cc1` [GW829116] the “%Inh” value [1] was 0%, the “%Inh” value [2] was 0% and the “%Inh” value [3] was 98.5%. For the same molecule, the “%Inh” value [4] was 95.9%, the “%Inh” value [5] was 0% and the “%Inh” value [6] was 92.9%. For the same molecule, the “%Inh” value [7] was 0%, the “%Inh” value [8] was 0% and the “%Inh” value [9] was 0%. The “%Inh” value [10] was 0%, the “%Inh” value [11] was 0% and the “%Inh” value [12] was 0%. The “%Inh” value [13] was 84%, the “%Inh” value [14] was 0% and the “%Inh” value [15] was 0%. The “%Inh” value [16] was 0%, the “%Inh” value [17] was 0% and the “%Inh” value [18] was 12%. The “%Inh” value [19] was 19% and the “%Inh” value [20] was 34%.

In the case of `COc1ccc(CNC(=O)NC2CCN(c3ccnc(Nc4ccc(F)cc4)n3)CC2)cc1` [GSK1379788], the “%Inh” value [1] is reported as 0%, the “%Inh” value [2] is reported as 5% and the “%Inh” value [3] is reported as 0%. The “%Inh” value [4] was 32%, the “%Inh” value [5] was 34% and the “%Inh” value [6] was 0%. For the same molecule, the “%Inh” value [7] was 0%, the “%Inh” value [8] was 0% and the “%Inh” value [9] was 0%. The “%Inh” value [10] was 0%, the “%Inh” value [11] was 0% and the “%Inh” value [12] was 0%. The “%Inh” value [13] was 13%, the “%Inh” value [14] was 0% and the “%Inh” value [15] was 7%. The “%Inh” value [16] was 1%, the “%Inh” value [17] was 1% and the “%Inh” value [18] was 0%. The “%Inh” value [19] was 0% and the “%Inh” value [20] was 0%.
